Shown are actives, neighbours in structure and some others; about 2.3% of the full set was active somewhere.
Coupling enz = coupling enzyme interference in Giardia aldolase counter-screen; coupling enzyme system counterscreen, AmpLite Red fluorescence; 290,000 tested, 0.67% active; activity change, negative = inhibition, % at 58.2 µM, hits read low; in the data active = activity change below about -30%
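Compounds tested against the coupling enzymes alone at 57.5 uM final; readout was AmpLite Red fluorescence (525/598 nm) after 20 min at RT.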
Tau fibril ThT = blocks human tau fibril formation measured by thioflavin T; 270,000 tested, 2.1% active; AID 1460; recombinant tau K18 P301L, heparin-induced fibrillization, ThT fluorescence; Potency, µM (top dose mostly 57.4 µM), inactives show top-dose activity, negative = inhibition, hits mostly inhibitors; P10636; also: potency is read from the fitted curve at half-maximal effect; nearly all actives have a fitted effect of over 55% in size
Target sequence (P10636 561-689 P618L limits assumed): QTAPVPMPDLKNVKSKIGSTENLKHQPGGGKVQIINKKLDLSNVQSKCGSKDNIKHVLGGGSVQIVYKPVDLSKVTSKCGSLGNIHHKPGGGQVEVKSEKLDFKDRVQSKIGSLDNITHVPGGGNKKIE
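K18 P301L tau (15 uM + 0.24 uM Alexa 594-tagged), heparin 20 uM, NaOAc pH 7, 6 h 37 C; ThT 30 uM, 1 h RT, ex 450/em 510 nm.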
Tau fluor cs = counter-screen for tau fibril formation inhibitors | 280,000 tested, 0.93% active | tau K18 P301L Alexa594 fluorescence, heparin fibrillization | AID 1463 | Potency, µM (highest dose often 57.7 µM), for inactives: top-dose activity change, negative = decrease; also: potency is read from the fitted curve at half-maximal effect; nearly all actives have a fitted effect of over 55% in size
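Human tau K18 P301L (15 uM unlabeled, 0.24 uM Alexa 594-labeled) in 100 mM sodium acetate pH 7 with 20 uM heparin, 6 hr at 37 C. ThT 30 uM added, 1 hr ambient; Alexa 594 FP and total fluorescence read at 555/632 nm.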
USP1 inh = blocks the human USP1/UAF1 deubiquitinase complex; recombinant USP1/UAF1, Ub-Rhodamine cleavage fluorescence; 390,000 tested, 0.23% active; Potency, µM (titrated, usually from 57.1 µM), for inactives: top-dose activity change, negative = inhibition, hits mostly inhibitors; AID 743255; also: potency is read from the fitted curve at half-maximal effect; nearly all actives have a fitted effect of over 60% in size
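USP1/UAF1 complex at 1 nM was preincubated with compound for 15 min at room temperature, then Ub-Rho substrate (150nM final) was added. Fluorescence (480/540 nm) was read kinetically, 6 reads every 60 seconds.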
Tau fibril FP = tau fibrillization inhibition (FP); K18 P301L tau heparin fibrillization, Alexa594 FP, 6 h; Potency, µM (series often up to 57.7 µM), for inactives: at the top dose activity, negative = inhibition, most hits filed as inhibitors; 280,000 tested, 0.39% active; also: potency is read from the fitted curve at half-maximal effect; nearly all actives have a fitted effect of over 55% in size
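K18 P301L tau (15 uM unlabeled/0.24 uM Alexa 594-labeled, final) + compound + heparin 20 uM final; 100 mM NaOAc pH 7; 6 hr 37 C; ThT 30 uM final added, 1 hr RT; FP ex 555/em 632 nm.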
* = called active by the depositor; ? = inconclusive; · = no result shown; ! = not confirmed by another sample; [ ] = dose if it differs, or a comment. Unless noted, calls follow the shape of the dose curve; as a rule, active = well fitted curve in the direction sought with a large enough effect; inconclusive = small, poorly fitted or top-dose-only effect, or another doubt; inactive = no such curve, though single readings can be large; an effect the other way counts as inactive or inconclusive. % is scaled to controls: 0 for no effect and ±100 for the full control effect.

SMILES | Coupling enz | Tau fibril ThT | Tau fluor cs | USP1 inh | Tau fibril FP
Cc1ccc2nc(CSc3nc(C)cc(C)c3C#N)[nH]c2c1 | -2 | 13µM* | ? | -12% | ?
COc1cc([N+](=O)[O-])cc(/C=N/NC(=O)c2ccc(C)nc2)c1O | 5 | 11µM* | -11% | -23% | 7%
CCOC(=O)c1c(-c2ccc(C)cc2)csc1NC(=O)c1cc(=O)c2cc(C)c(C)cc2o1 | · | 3% | 1% | -15% | 5%
CC[n+]1c(/C=C(\C)OC)sc2ccccc21 | -2 | ? | -16% | -17% | -6%
c1ccc(CC2CCN(C3=Nc4cccc5cccc3c45)CC2)cc1 | -6 | ? | -12% | -11% | 3%
COc1cc2c(cc1OC)C(=O)C(c1ccc3c(c1)OCO3)CC2 (configuration not stated) | · | · | · | -8% | ·
O=C(Nc1ccccc1-c1nc2ccccc2[nH]1)c1ccc(S(=O)(=O)N2CCCCC2)cc1 | -2 | 6% | ? | -8% | 13µM*
OC[C@@H]1[C@@H](c2ccc(Cl)cc2)C(c2ccccc2)=NN1c1ccccc1 | -7 | ? | 10µM*[quencher] | -16% | 7%[81.3 µM]
Cn1c2c(c(=O)n(C)c1=O)C(c1ccccc1Cl)C(C#N)=C(N)O2 (configuration not stated) | 5 | · | -22% | -17% | ?
Cc1cccc2cc(C#N)c(NCCNC(=O)COc3ccccc3)nc12 | -35* | 20% | 10% | -3% | -1%
Cc1ccccc1C(=O)Nc1cccc(C(=O)N/N=C/c2cc(Cl)cc([N+](=O)[O-])c2O)c1 | 7 | 4µM* | ? | -10% | 7%
COc1cc(NS(=O)(=O)c2ccc(Nc3nc(-c4ccccc4)cs3)cc2)nc(OC)n1 | 5 | ? | 13µM*[quencher] | -23% | ?
O=C1c2cccc3c(Nc4ccccc4Cl)c([N+](=O)[O-])cc(c23)C(=O)N1CCO | 2 | 11µM* | ? | -18% | 18%
CNC(=O)/C(C#N)=c1\s/c(=C/C(=O)OC)c(=O)n1-c1ccccc1 | 3 | -14% | 1% | -8% | -9%
COc1ccccc1-c1nnc(SCCOc2ccccc2C)o1 | · | -16% | -13% | -12% | 4%
CCCC(C)C(=O)Nc1nc(C)c(-c2csc(Nc3cc(OC)ccc3OC)n2)s1 (configuration not stated) | 0 | ? | 8.9µM*[quencher] | -26% | ?
O=S(=O)(c1ccccc1)c1nc(Nc2cccc(O)c2)sc1Cl | 0 | -7% | ? | -12% | 1%
COC(=O)C1=C(C)N(c2ccc(C)c(C)c2)/C(=C/c2ccco2)C1=O | 3 | ? | 0% | -3% | 10%
COc1ccc(-c2cc(C(F)(F)F)nc(SCC(=O)Nc3ccc4c(c3)OCO4)n2)cc1 | -1 | 2% | -24% | -11% | -5%
O=C(O)C(Cc1ccccc1)N1C(=O)/C(=C/C=C/c2ccco2)SC1=S (configuration not stated) | 1 | 7.9µM* | ? | ? | ?
O=C(Nc1ccc2ccccc2c1)N1CCN(c2ncccc2C(F)(F)F)CC1 | -50* | -5% | -7% | -9% | -2%
CCC(C)NC(=O)C(=O)Nc1c2c(nn1-c1ccccc1)CS(=O)(=O)C2 (configuration not stated) | · | -3% | -3% | -7% | -10%
COc1ccc2c(c1)n([O-])c1c([n+]2=O)CCC1 | -11 | -16% | -12% | ? | 9%
COC(=O)c1cc2sccc2n1Cc1c(C)cc(C)cc1C | · | ? | -11% | -18% | ?
COc1ccc(N2C(=O)CC(Nc3ccc(N4CCOCC4)cc3)C2=O)c(OC)c1 (configuration not stated) | -8 | ? | -21% | -3% | 0%
SMILES | Coupling enz | Tau fibril ThT | Tau fluor cs | USP1 inh | Tau fibril FP
CC1CCCC2(C1)NC(=S)c1c(sc3c1CCCC3)N2 (configuration not stated) | 3 | 18µM* | ? | -18% | ?
COc1ccc(NC(=O)Nc2nc3c(s2)CCCC3)cc1 | -1 | ? | 18µM*[quencher] | -10% | 5%
Cc1nc(NC(=O)c2ccccc2)sc1-c1csc(Nc2ccc(C(=O)O)cc2)n1 | -3 | · | ? | -9% | 14%
CCOc1ccccc1NS(=O)(=O)c1cccs1 | -41* | 1% | 1% | -11% | -2%
CCOC(=O)c1cc(S(=O)(=O)Nc2ccccc2)[nH]n1 | · | 7% | 2% | -21% | -3%
O=C(Nc1ccc(Br)cc1F)N1CCC(CN2CCc3ccccc3C2)CC1 | · | -2% | -6% | -3% | 1%
CCN(CC)CCCN1C=C2C(=O)C(C)(OC(=O)CCc3ccccc3)C(=O)C=C2C=C1c1ccc(C#N)cc1 (configuration not stated) | 1 | 13µM*! | ? | -22% | ?
CCC(=O)N1CCc2cc(S(=O)(=O)NC(C(=O)NCCc3cccc(C)c3)C(C)C)ccc21 (configuration not stated) | · | 4% | -3% | -12% | -6%
Cc1ccc(CNc2nc3ccccc3n2C)cc1 | 2 | · | · | -13% | ·
CC(C)NC(=O)c1sc2nc(-c3cccs3)cc(-c3cccs3)c2c1N | 1 | ? | -24% | ? | 1%
COc1ccc(/C=C/C(=O)Nc2ccc3nc4c(c(Nc5ccccc5OC)c3c2)CCCC4)cc1 | · | 10µM* | ? | -1% | ?
COc1ccc(C(=O)NCC(c2cccnc2)N2CCN(c3ccccc3F)CC2)cc1OC (configuration not stated) | · | -4% | -2% | 5% | -1%
C=CCCC(=O)Nc1nc(C)c(-c2csc(Nc3cccc(OC)c3)n2)s1 | 1 | 14µM* | ? | -14% | ?
CCc1nn(CC(=O)NCc2ccco2)c(=O)c2cc3cc(F)ccc3n12 | · | -17% | -17% | -24% | -11%
O=C(NC(=S)Nc1ccc(N2CCOCC2)cc1)c1ccccc1 | 0 | ? | ? | -1% | 5%
O=[N+]([O-])c1ccc(Nc2nc(N/N=C\c3ccc4c(c3)OCO4)nc(N3CCCCC3)n2)cc1 | -2 | 32µM* | ? | -22% | 8%
Cc1[nH]nc(-c2ccc(O)cc2O)c1-c1ccc(Cl)cc1 | · | -16% | 22µM*[quencher] | -12% | ?
CCN(CC)c1ccc(N=Cc2cc(Br)ccc2O)cc1 | -22 | 16µM* | ? | ? | ?
CCCN(CCC)CC(O)Cn1cc(/C=C/C(=O)c2ccc(C)cc2)c2ccccc21 (configuration not stated) | · | 18µM* | ? | ? | -12%
CCc1ccc(-n2nc(CO)c(C(=O)NCc3ccccn3)n2)cc1 | · | -15% | -6% | 2% | 1%
COC(=O)CC1Oc2ccccc2-n2cc(-c3ccc(F)cc3)nc21 (configuration not stated) | · | -14% | ? | -21% | -19%
CC(C)(C)c1cc(CN2CCCCC2)cc(C(C)(C)C)c1O | -56* | 2% | 0% | · | 1%
COc1cc(/C=C/C(=O)c2ccc(NS(=O)(=O)c3ccc(C)cc3)cc2)cc(OC)c1O | -3 | 11µM* | 14µM*[quencher] | -7% | 15%
Cc1cc(Nc2ccccc2)nn1C(=O)c1ccc(Br)cc1 | 2 | -9% | 7.9µM*[quencher] | -2% | 10%

Compound activity (PubChem BioAssay)
